Inconclusive results are not listed. Some structures have more than one record in an assay (separate samples or runs), and their calls can disagree. Activity calls are given as the source filed them. Rule for the calls: active = hit-call score of the fitted dose curve at least 0.9, where 1 is the maximum; inconclusive = response in the unintended direction; inactive = score below 0.9.
experiment: TOX21_p53_BLA_p3_viability: Viability Assessment in the Tox21 HCT-116 p53 Agonism Beta-lactamase Assay, Phase 3 (AID 2283593);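 note: cells exposed to compound for 16 h before reading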
Description: TOX21_p53_BLA_p3 is a cell-based, single-readout assay that uses HCT116, a human intestinal cell line, […] in a 1536-well plate.TOX21_p53_BLA_p3_viability is an assay readout measuring cellular ATP content and detected with CellTiter-Glo Luciferase-coupled ATP quantitation.TOX21_p53_BLA_p3_viability used a type of viability reporter where loss-of-signal activity can be used to understand changes in the cell viability. Furthermore, this assay endpoint can be referred to as a secondary readout, because this assay has produced multiple assay endpoints where this one serves a viability function. To generalize the intended target to other relatable targets, this assay endpoint is annotated to the cell cycle intended target family, where the subfamily is cytotoxicity.
Thawing Method: Place 14 mL of pre-warmed thaw medium into a 15 mL of conical tub. Remove the vial of cells to be thawed from liquid nitrogen and thaw rapidly by placing at 37C in a water bath with gentle agitation for 1-2 minutes. Decontaminate the vial by wiping with 70% ethanol before opening in a biological safety cabinet. Transfer the vial contents drop-wise into 14 mL of thaw medium in a sterile 15-mL conical tub. Centrifuge cells at 900 rpm for 4 minutes and resuspend in thaw medium. Transfer contents to the T75 tissue culture flask containing Thaw Medium and place flask in a humidified 37C/5% CO2 incubator. Switch to growth medium at first passage.Propagation Method: Aspirate medium, rinse once in DPBS, add 0.25% Trypsin/EDTA and swirl to coat the cell evenly. Add an equal volume of Growth Medium to inactivate Trypsin after 2-3 minutes incubation at 37C. Centrifuge cells at 900 rpm for 4 minutes and resuspend in growth medium. Cell should be passage or fed at least twice a week.Assay Protocol: Harvest cells from culture in growth medium and resuspend in assay medium. 2.2 Dispense 4000 cells/5 uL/well into 1536-well black/clear bottom plates using a Multidrop dispenser. After the cells were incubated at 37C for 5 hours, 23 nL of compounds dissolved in DMSO were transferred to the assay plate by a PinTool resulting in a 217-fold dilution. Incubate the plates for 16 hours at 37C, 5% CO2. Add 1 uL of 6X LiveBLAzer FRET B/G (CCF4-AM) Substrate Mixture to each well using a BioRAPTR dispenser and incubate the plates at room temperature for 2 hours. Measure fluorescence intensity at 460 and 530 nm emission and 405 nm excitation by an Envision detector. Data is expressed as the ratio of 460nm/530nm emissions. Add 4 uL of Cell-titer Glo to each well using BioRAPTR and incubate the plates at room temperature for […]. For cell viability readout that measures cytotoxicity, 4 ul/well of CellTiter-Glo reagent was added into the assay plates using a Flying Reagent Dispenser. After 30 min incubation at room temperature, the luminescence intensity in the plates was measured using a ViewLux plate reader.

Question: For `CC(C)(C)c1cc(CCC(=O)NN)cc(C(C)(C)C)c1O`, which outcome is on record?
Answer: Its outcome is “inactive”.

Question: With `ClCCCl` as the compound, how does the outcome read?
Answer: Its outcome is “inactive”.

Question: With `OC1OC[C@@H](O)[C@H](O)[C@H]1O` (stereo not given in full) as the compound, how does the outcome read?
Answer: Its outcome is “inactive”.

Question: For `CCCCNC(=O)NS(=O)(=O)c1ccc(C)cc1`, which outcome is on record?
Answer: The outcome was “inactive”.

Question: For `CCN(CC)CCOC(=O)c1ccc(N)cc1`, which outcome is on record?
Answer: The outcome was “inactive”.

Question: Which outcome does the source give for `CCc1ccc(C=O)cc1` here?
Answer: Its outcome is “inactive”.

Question: With `COc1ccc(Nc2ccccc2)c(C)c1` as the compound, how does the outcome read?
Answer: Its outcome is “inactive”.

Question: With `O=P(c1ccccc1)(c1ccccc1)c1ccccc1` as the compound, how does the outcome read?
Answer: The outcome was “inactive”.

Question: Which outcome does the source give for `CCCCN` here?
Answer: Its outcome is “inactive”.

Question: Which outcome does the source give for `CCCC(=O)C(C)=O` here?
Answer: Its outcome is “inactive”.

Question: With `CCCC(=O)c1cc(O)c(O)cc1O` as the compound, how does the outcome read?
Answer: Its outcome is “inactive”.

Question: With `NC(=O)NC1NC(=O)NC1=O` (stereo not given) as the compound, how does the outcome read?
Answer: The outcome was “inactive”.

Question: For `CC(C)[C@H]1CC[C@@H](C)CC1=O`, which outcome is on record?
Answer: The outcome was “inactive”.

Question: With `COC(C)CCO` (stereo not given) as the compound, how does the outcome read?
Answer: The outcome was “inactive”.

Question: With `Nc1ccc(S(N)(=O)=O)cc1` as the compound, how does the outcome read?
Answer: The outcome was “inactive”.

Question: Which outcome does the source give for `CN1[C@@H]2CC(OC(=O)[C@H](CO)c3ccccc3)C[C@H]1[C@@H]1O[C@@H]12` (stereo not given in full) here?
Answer: The outcome was “inactive”.

Question: For `CC(C)(C#N)c1cc(Cn2cncn2)cc(C(C)(C)C#N)c1`, which outcome is on record?
Answer: The outcome was “inactive”.

Question: Which outcome does the source give for `CCCCCCCCCCCCSC` here?
Answer: Its outcome is “inactive”.

Question: For `CC(=O)C(=O)O`, which outcome is on record?
Answer: The outcome was “inactive”.

Question: With `c1ccc(CCCc2ccccn2)cc1` as the compound, how does the outcome read?
Answer: Its outcome is “inactive”.

Question: For `CCCCCC=CCC(=O)OC`, which outcome is on record?
Answer: The outcome was “inactive”.

Question: For `Cc1ccc(C=O)s1`, which outcome is on record?
Answer: Its outcome is “inactive”.

Question: Which outcome does the source give for `O=C(O)c1ccc(C(=O)O)cc1` here?
Answer: The outcome was “inactive”.

Question: With `Nc1cc(Cl)c(O)c(Cl)c1` as the compound, how does the outcome read?
Answer: Its outcome is “inactive”.

Question: For `CC(=O)O[C@]1(C(C)=O)CC[C@H]2[C@@H]3C[C@H](C)C4=CC(=O)CC[C@]4(C)[C@H]3CC[C@@]21C`, which outcome is on record?
Answer: Its outcome is “inactive”.

Question: Which outcome does the source give for `CC(C)[C@@H]1CC[C@@H](C)CC1=O` here?
Answer: Its outcome is “inactive”.

Question: For `C[C@]12CC[C@H]3[C@@H](CCC4=CC(=O)CC[C@@]43C)[C@@H]1CC[C@@H]2C(=O)CO`, which outcome is on record?
Answer: The outcome was “inactive”.

Question: Which outcome does the source give for `CC(C)c1ccc(C(C)C)cc1` here?
Answer: The outcome was “inactive”.

Question: For `O=[N+]([O-])c1cc(C(F)(F)F)ccc1Cl`, which outcome is on record?
Answer: Its outcome is “inactive”.

Question: With `O=C(O)c1snc(Cl)c1Cl` as the compound, how does the outcome read?
Answer: The outcome was “inactive”.

Question: Which outcome does the source give for `Cc1ccc(O)c(C(C)(C)C)c1` here?
Answer: Its outcome is “inactive”.

Question: And the AC50?
Answer: The AC50 was 36.7 µM (active).

Question: Which results are given for `O=Nc1ccc(Nc2ccccc2)cc1`?
Answer: AC50: 67 µM (active); outcome: inactive

Question: Which outcome does the source give for `c1ccc2[nH]ccc2c1` here?
Answer: The outcome was “inactive”.

Question: Which outcome does the source give for `CC(C)=CCCC(C)=CCCC(C)=CCO` here?
Answer: Its outcome is “inactive”.

Question: With `OCC(CO)(CO)COCC(CO)(CO)CO` as the compound, how does the outcome read?
Answer: The outcome was “inactive”.

Question: Which outcome does the source give for `O=S(=O)(O)c1ccc(O)c2ncccc12` here?
Answer: Its outcome is “inactive”.

Question: For `Cc1ncc([N+](=O)[O-])n1C`, which outcome is on record?
Answer: Its outcome is “inactive”.

Question: Which outcome does the source give for `C=C(C)C(=O)O` here?
Answer: Its outcome is “inactive”.

From PubChem BioAssay (EPA / NIEHS)
